Among the data in PubChem BioAssay (Tox21) are Potency and outcome values, retold here.

Test [1] in a line: qHTS assay to identify small molecule antagonists of the sonic hedgehog signaling (Shh) pathway (AID 1259369; calls by dose curve; note: nearly all actives have a fitted effect of over 45% in size). Put shortly: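 3T3Gli1-Luc, conditioned-medium-stimulated, 24hr cpd, 37C/5% CO2; Gli1-driven firefly Luc luminescence after 30min RT with luciferase reagent. Cells plated 4hr before cpd.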
A general note: In qHTS, concentration-response curves come from the screen itself.

Test [2] deals with Estrogen receptor beta (Homo sapiens) (UniProt Q92731). Kind of test: qHTS assay to identify small molecule agonists of the estrogen receptor beta (ER-beta) signaling pathway (AID 1259377; active = well fitted activation curve with a large enough effect in the signal ratio in the repeat runs, not every such curve was filed as active; the % refers to the signal ratio; note: potency is the fitted concentration of half-maximal effect). In a few lines: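 Beta-lactamase reporter readout: fluorescence of LiveBLAzer B/G FRET substrate after 2 h at room temperature, following 16 h compound treatment of ER-beta-UAS-bla HEK293T cells at 37C in 2% charcoal-stripped FBS medium.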
Estrogen receptor beta (Homo sapiens), sequence (Q92731 whole entry, looked up): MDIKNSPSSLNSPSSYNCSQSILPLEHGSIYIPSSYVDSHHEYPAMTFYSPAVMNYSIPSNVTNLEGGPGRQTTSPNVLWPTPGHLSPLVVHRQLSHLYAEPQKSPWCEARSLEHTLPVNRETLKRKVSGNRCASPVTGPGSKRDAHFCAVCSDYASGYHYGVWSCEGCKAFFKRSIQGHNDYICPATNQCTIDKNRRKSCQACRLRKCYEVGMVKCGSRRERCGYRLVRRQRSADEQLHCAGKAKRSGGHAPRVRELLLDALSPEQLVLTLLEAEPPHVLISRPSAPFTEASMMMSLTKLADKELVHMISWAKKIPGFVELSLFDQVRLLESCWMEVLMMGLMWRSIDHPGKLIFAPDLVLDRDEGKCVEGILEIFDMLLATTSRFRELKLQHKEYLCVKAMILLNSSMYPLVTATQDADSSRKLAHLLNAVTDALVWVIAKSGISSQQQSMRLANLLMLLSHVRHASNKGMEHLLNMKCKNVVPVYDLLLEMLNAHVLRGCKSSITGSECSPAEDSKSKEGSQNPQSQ

For test [3] the target is unchanged. Kind of test: qHTS assay to identify small molecule antagonists of the estrogen receptor beta (ER-beta) signaling pathway (AID 1259378; active = well fitted inhibition curve with a large enough effect in the signal ratio in the repeat runs, not every such curve was filed as active; the % refers to the signal ratio). In a few lines: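 Antagonist mode: compounds added to beta-lactamase reporter HEK293T ER-beta-UAS cells stimulated with E2 (1nM final), 16 hr at 37C. LiveBLAzer B/G FRET substrate, 2 hours room temperature, fluorescence read-out.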

The nature of test [4]: qHTS assay to identify small molecule agonists of the androgen receptor (AR) signaling pathway in the presence of an antagonist - cell viability counter screen (AID 1259379). Note: nearly all actives have a fitted effect of over 25% in size. Note: potency is the fitted concentration of half-maximal effect. In a few lines:
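Cells: MDA-kb2 (MMTV-luc, AR and GR elements), 3,000/well, 5 hr settle. Added: nilutamide 3.0uM final, then compounds (15 conc.). Incubation: 16 hr, 37C, no CO2. Read-out: CellTiter-Fluor, 1 hr, fluorescence.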

Test [5] in a line: qHTS assay to identify small molecule agonists of the estrogen receptor beta (ER-beta) signaling pathway - cell viability counter screen (AID 1259380). Note: nearly all actives have a fitted effect of over 30% in size. In a few lines: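 HEK293T ER-beta-UAS-bla; 2% CS-FBS; 6 hr pre-plate, 16 hr cpd at 37C/5% CO2; LiveBLAzer read first, then CellTiter-Glo 30 min RT, luminescence.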
Test [6] can be described thus: qHTS assay to identify small molecule antagonists of the estrogen receptor beta (ER-beta) signaling pathway - cell viability counter screen (AID 1259382).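 Note: HEK293T cells carrying ER-beta-UAS-bla reporter stimulated with estradiol; series mostly up to about 92 µM; nearly all actives have a fitted effect of over 55% in size.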 In a few lines: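 Cells: ER-beta-UAS-bla HEK293T, 2,000/well, 2% CS-FBS, 6 hr settle. Cpd + E2 (1nM final), 16 hr, 37C/5% CO2. Bla FRET substrate 2 hr RT, then CellTiter-Glo 30 min RT, luminescence.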
Test [7] addresses Estrogen receptor (Homo sapiens) (UniProt P03372). Kind of test: qHTS assay to identify small molecule agonists of the estrogen receptor alpha (ER-alpha) signaling pathway in the presence of an antagonist (AID 1259383; calls by dose curve; note: top concentration of the series differs between compounds; nearly all actives have a fitted effect of over 15% in size). Put shortly:
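VM7Luc4E2, endog. ER-alpha + 4×ERE-luc; charcoal-stripped FBS, phenol red-free, 5 d; 24hr plating; +10.0nM ICI-182,780 (final); cpds 15 conc, 22hr, 37C/5% CO2; ONE-Glo luminescence.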

Test [8] is described as follows: qHTS assay to identify small molecule agonists or antagonists of the thyroid stimulating hormone receptor (TSHR) signaling pathway - wild type cell line counter screen (AID 1259384; calls by dose curve). In a few lines: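 Counter screen in untransfected Hek293: compounds (15-point titration, triplicate) plus phosphodiesterase inhibitor Ro20-1724 added after 18 h plating; 30 min RT. Intracellular cAMP via competitive d2/cryptate immunoassay, 1 h incubation.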

For test [9], the target named is Thyrotropin receptor (Homo sapiens) (UniProt P16473). Kind of test: qHTS assay to identify small molecule antagonists of the thyroid stimulating hormone receptor (TSHR) signaling pathway (AID 1259385; calls by dose curve; note: nearly all actives have a fitted effect of over 20% in size). In a few lines: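 Antagonist mode: compound-treated TSHR-expressing HEK293 cells were stimulated with 1.5 ng/mL TSH (final) in presence of Ro20-1724 for 30 min at RT. HTRF cAMP detection after 1 h; each compound tested at 15 concentrations, triplicate.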
Thyrotropin receptor (Homo sapiens), sequence (P16473 whole entry, looked up): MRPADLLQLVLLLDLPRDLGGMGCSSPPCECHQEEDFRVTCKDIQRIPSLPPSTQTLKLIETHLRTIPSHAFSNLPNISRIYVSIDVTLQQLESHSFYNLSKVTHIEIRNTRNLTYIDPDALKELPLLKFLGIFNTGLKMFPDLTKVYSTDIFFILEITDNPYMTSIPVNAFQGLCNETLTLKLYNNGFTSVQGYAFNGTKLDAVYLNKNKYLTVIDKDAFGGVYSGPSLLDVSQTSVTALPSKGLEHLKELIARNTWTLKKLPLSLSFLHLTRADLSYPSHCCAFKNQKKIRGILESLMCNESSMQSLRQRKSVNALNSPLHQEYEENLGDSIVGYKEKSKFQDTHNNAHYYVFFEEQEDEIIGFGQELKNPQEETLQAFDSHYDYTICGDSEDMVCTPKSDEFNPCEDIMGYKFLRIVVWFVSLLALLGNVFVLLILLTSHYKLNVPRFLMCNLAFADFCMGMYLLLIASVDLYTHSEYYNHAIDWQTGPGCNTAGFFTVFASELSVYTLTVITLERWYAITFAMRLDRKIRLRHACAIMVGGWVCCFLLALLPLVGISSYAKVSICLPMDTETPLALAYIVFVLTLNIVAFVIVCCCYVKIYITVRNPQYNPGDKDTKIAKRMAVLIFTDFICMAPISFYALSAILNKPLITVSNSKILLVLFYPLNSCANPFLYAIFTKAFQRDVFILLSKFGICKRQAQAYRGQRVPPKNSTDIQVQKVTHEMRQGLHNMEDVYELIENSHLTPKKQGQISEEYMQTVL

A short description of test [10]: qHTS assay to identify small molecule agonists of the estrogen receptor alpha (ER-alpha) signaling pathway in the presence of an antagonist - cell viability counter screen (AID 1259386).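 Note: cells exposed to compounds for 22 h at 37 °C before the viability read; nearly all actives have a fitted effect of over 30% in size.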 Note: potency is the fitted concentration of half-maximal effect. In a few lines:
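VM7Luc4E2, stripped-serum pre-culture 5 d; 24hr plating; +ICI-182,780 10.0nM final; cpds 15 conc, 22hr, 37C/5% CO2; CellTiter-Fluor added at 21hr, fluorescence 1hr later.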

Test [11] addresses Progesterone receptor (Homo sapiens) (UniProt P06401). Kind of test: qHTS assay to identify small molecule agonists of the progesterone receptor (PR) signaling pathway (AID 1346784; calls by dose curve; note: nearly all actives have a fitted effect of over 30% in size). In a few lines:
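HEK 293T PR-UAS-bla reporter cells, 2% charcoal-stripped FBS; 6 hr settle at 37C/5% CO2, compound (DMSO) 16 hr, LiveBLAzer B/G FRET substrate 2 hr RT, fluorescence intensity read.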

Test [12] can be described thus: qHTS assay to identify small molecule antagonists of the progesterone receptor (PR) signaling pathway - cell viability counter screen (AID 1346798). Note: series mostly up to about 92 µM; nearly all actives have a fitted effect of over 50% in size. In a few lines:
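Luminescence readout (CellTiter-Glo, 30 min, RT) of viability in PR-UAS-bla HEK293T cells exposed to compound and R5020 agonist for 16 hr at 37C, 5% CO2; run in the same wells as the beta-lactamase reporter read.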

Test [13] can be described thus: qHTS assay to identify small molecule agonists of the progesterone receptor (PR) signaling pathway - cell viability counter screen (AID 1346799; calls by dose curve; note: nearly all actives have a fitted effect of over 45% in size). In a few lines:
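HEK293T PR-UAS-bla, 3,000 cells/well, 2% charcoal-stripped FBS; 6 h settle, compound 16 h at 37C/5% CO2; LiveBLAzer 2 h RT, then CellTiter-Glo 30 min RT, luminescence read.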

A short description of test [14]: qHTS assay to identify small molecule antagonists of the TGF-beta/Smad signaling pathway - cell viability counter screen (AID 1346824). Note: nearly all actives have a fitted effect of over 50% in size. In a few lines: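 Cytotoxicity counter-screen run in the same wells as the beta-lactamase Smad reporter read: CellTiter-Glo luminescence after 30 min at room temperature. HEK 293T SBE-bla cells had 5 hr compound exposure at 37 C with TGF-beta1 (0.25 ng/mL stock).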

The nature of test [15]: qHTS assay to identify small molecule agonists of the TGF-beta/Smad signaling pathway - cell viability counter screen (AID 1346829). Note: top concentration of the series differs between compounds; nearly all actives have a fitted effect of over 45% in size. In a few lines:
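After overnight seating at 37 C and 5% CO2, reporter cells got compounds for 5 hr and FRET substrate for 2 hr; cell viability then came from CellTiter-Glo luminescence.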

Test [16] is described as follows: qHTS assay to identify small molecule agonists of the TGF-beta/Smad signaling pathway (AID 1346859; active = well fitted activation curve with a large enough effect in the signal ratio in the repeat runs, not every such curve was filed as active; the % refers to the signal ratio; note: series mostly up to about 77 µM). In a few lines: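 Read-out: fluorescence at 460 and 530 nm (405 nm excitation) after a 2 hr room-temperature incubation with beta-lactamase FRET substrate. SBE-bla HEK 293T cells had been treated with test compounds for 5 hr at 37 C.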
In test [17] the target is Thyrotropin-releasing hormone receptor (Homo sapiens) (UniProt P34981). The experiment in a line: qHTS assay to identify small molecule antagonists of the thyrotropin-releasing hormone receptor (TRHR) signaling pathway (AID 1346877; active = well fitted inhibition curve with a large enough effect in the repeat runs, not every such curve was filed as active; note: series mostly up to about 51 µM). In a few lines: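 Intracellular calcium fluorescence, read kinetically every second over 3 min, reports TRH-evoked signalling in HEK293 cells carrying TRHR. Test compounds were added 5 min ahead of a 1 nM TRH challenge.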
Thyrotropin-releasing hormone receptor (Homo sapiens), sequence (P34981 whole entry, looked up): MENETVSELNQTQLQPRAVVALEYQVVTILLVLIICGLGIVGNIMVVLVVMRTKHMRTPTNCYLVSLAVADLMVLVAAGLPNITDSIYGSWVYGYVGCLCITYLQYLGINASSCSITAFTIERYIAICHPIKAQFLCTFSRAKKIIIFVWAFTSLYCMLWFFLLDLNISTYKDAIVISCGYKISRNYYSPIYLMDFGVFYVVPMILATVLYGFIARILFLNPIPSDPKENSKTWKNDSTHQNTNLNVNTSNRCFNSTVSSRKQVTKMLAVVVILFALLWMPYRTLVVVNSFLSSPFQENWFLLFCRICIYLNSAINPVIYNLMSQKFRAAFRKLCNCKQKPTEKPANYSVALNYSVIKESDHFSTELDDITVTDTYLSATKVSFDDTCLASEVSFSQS

For test [18] the target is unchanged. Kind of test: qHTS assay to identify small molecule agonists of the thyrotropin-releasing hormone receptor (TRHR) signaling pathway (AID 1346891; calls by dose curve;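 note: HEK293 cells expressing TRHR with calcium dye readout; series mostly up to about 58 µM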). Put shortly:
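HEK293/TRHR cells, 1500 per well, 18 h 37 °C; Ca dye 2 h 37 °C; pin-tool compound addition (agonist mode); kinetic fluorescence 3 min, 1 s reads; 15 concentrations, triplicate.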

Test [19] deals with Progesterone receptor (Homo sapiens) (UniProt P06401). The experiment in a line: qHTS assay to identify small molecule antagonists of the progesterone receptor (PR) signaling pathway (AID 1346795; active = well fitted inhibition curve with a large enough effect in the signal ratio in the repeat runs, not every such curve was filed as active; the % refers to the signal ratio). In a few lines: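 Beta-lactamase reporter, HEK293T PR-UAS-bla line; 2% charcoal-stripped FBS; 6 hr pre-incubation, 37C/5% CO2. Compound + R5020 1 nM final, 16 hr. LiveBLAzer B/G FRET substrate, 2 hr RT; fluorescence intensity read.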
Progesterone receptor (Homo sapiens), sequence (P06401 whole entry, looked up): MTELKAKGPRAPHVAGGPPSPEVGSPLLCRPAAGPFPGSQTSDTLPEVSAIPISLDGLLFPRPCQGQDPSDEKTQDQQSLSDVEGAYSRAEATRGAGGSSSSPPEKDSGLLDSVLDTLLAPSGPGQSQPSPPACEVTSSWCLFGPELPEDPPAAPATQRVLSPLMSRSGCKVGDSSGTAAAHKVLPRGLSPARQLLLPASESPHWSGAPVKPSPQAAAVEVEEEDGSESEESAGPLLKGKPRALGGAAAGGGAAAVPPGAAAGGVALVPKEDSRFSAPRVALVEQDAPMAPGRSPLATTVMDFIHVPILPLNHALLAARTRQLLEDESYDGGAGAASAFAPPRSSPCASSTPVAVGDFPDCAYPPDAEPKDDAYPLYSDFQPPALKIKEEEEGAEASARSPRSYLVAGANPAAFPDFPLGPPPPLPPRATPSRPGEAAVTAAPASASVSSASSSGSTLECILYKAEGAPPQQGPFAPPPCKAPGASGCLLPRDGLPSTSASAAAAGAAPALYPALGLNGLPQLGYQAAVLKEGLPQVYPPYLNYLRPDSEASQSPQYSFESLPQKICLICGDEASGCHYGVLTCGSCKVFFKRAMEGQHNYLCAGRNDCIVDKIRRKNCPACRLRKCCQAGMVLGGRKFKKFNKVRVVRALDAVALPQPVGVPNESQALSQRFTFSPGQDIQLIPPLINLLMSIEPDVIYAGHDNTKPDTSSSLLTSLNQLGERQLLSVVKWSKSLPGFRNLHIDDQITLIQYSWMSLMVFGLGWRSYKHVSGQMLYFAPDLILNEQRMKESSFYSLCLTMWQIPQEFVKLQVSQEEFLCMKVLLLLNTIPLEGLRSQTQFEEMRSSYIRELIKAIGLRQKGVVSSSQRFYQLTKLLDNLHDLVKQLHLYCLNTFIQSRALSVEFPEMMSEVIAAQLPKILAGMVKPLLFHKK

Results filed as inconclusive are left out. Where a structure was tested more than once in an assay, its records may differ in their call. Calls of active or inactive are those of the source. Unless noted, calls come from the whole dose curve; as a rule, active = well fitted curve in the direction sought with a large enough effect in the repeat runs; inconclusive = weak or mixed curves; inactive = no such curve, though single readings can be large; an effect the other way counts as inactive or inconclusive.

Estrogen receptor (Homo sapiens), sequence (P03372 whole entry, looked up): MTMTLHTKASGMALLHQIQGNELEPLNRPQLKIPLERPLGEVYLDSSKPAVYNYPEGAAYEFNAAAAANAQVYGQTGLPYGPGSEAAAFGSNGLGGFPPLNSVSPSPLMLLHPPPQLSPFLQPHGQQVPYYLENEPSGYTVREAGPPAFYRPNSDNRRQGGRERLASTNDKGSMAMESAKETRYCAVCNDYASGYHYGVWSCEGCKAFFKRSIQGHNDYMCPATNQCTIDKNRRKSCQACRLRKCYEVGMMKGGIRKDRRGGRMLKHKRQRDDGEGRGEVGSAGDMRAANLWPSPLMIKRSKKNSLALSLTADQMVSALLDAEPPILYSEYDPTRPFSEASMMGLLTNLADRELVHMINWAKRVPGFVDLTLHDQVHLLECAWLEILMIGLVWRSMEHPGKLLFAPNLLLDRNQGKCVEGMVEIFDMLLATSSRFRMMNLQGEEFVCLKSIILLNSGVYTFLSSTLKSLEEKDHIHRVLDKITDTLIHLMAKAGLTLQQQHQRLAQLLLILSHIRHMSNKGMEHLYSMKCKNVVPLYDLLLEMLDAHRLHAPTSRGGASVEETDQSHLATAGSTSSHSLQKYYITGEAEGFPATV

As to `[O-]/[N+](=N\O)c1ccccc1`, the Potency entry in test [1], in [2], in [3], in [4], in [5] and in test [6] was “inactive” throughout. Also, the Potency entry in test [7], in [8], in [9], in test [10], in [11] and in [12] was “inactive” in each case. Further, the Potency result in [13], in test [14], in test [15], in test [17] and in [18] was “inactive” in each case. Besides, the outcome in test [16] was inactive.
As to `NCCS(=O)(=O)O`, the Potency result in test [1], in [2], in test [3], in test [5], in [6] and in [7] was “inactive” throughout. The Potency entry in test [8], in [9], in test [11], in test [19], in [12] and in test [13] was “inactive” in each case. In addition, the Potency entry in test [14], in test [15], in test [17] and in test [18] was “inactive” throughout. Further, the Potency in test [4] is 25.3 µM (active) and inactive; in test [10], 25.3 µM (active) and inactive. In addition, the result in test [16] was inactive.
For the molecule `CCCCCCC(C)O` (stereo not drawn), the Potency result in [1], in [2], in test [3], in [4], in [5] and in test [6] was “inactive” throughout. Also, the Potency result in test [7], in [10], in test [11], in test [19], in [12] and in test [13] was “inactive” throughout. Further, the Potency entry in test [14], in test [15], in [17] and in test [18] was “inactive” throughout. The call in test [16] was inactive.
Regarding `O=C(O)CCCC(=O)O`, the Potency result in test [1], in test [3], in test [4], in test [5], in test [6] and in [7] was “inactive” in each case. Also, the Potency result in test [8], in [9], in test [10], in [11], in [19] and in [12] was “inactive” in each case. For the same molecule, the Potency entry in [13], in test [14], in [15], in test [17] and in [18] was “inactive” throughout. Moreover, in test [2], the Potency was 30 µM (active) and inactive. Further, in test [16], the molecule was classed as inactive.
On to `CN(C)C`, for which the Potency result in [1], in [2], in [3], in [4], in test [5] and in test [6] was “inactive” throughout. The Potency result in test [7], in test [10], in [11], in test [19], in test [12] and in [13] was “inactive” in each case. For the same molecule, the Potency entry in test [14] and in test [15] was “inactive” in each case. For the same molecule, the molecule was classed as inactive in [16].
With `O=C(O)COCCN1CCN(C(c2ccccc2)c2ccc(Cl)cc2)CC1` (stereo not drawn), the Potency entry in test [1], in test [2], in test [3], in test [4], in test [5] and in test [6] was “inactive” throughout. For the same molecule, the Potency result in [7], in test [8], in test [9], in [11], in [19] and in test [12] was “inactive” throughout. Moreover, the Potency entry in test [13], in test [14], in [15], in test [17] and in test [18] was “inactive” each time. In test [16], the call was inactive.
As to `C1COCCN1`, the Potency result in [1], in test [2], in test [3], in test [4], in test [5] and in test [6] was “inactive” each time. Besides, the Potency entry in [7], in [8], in test [9], in [10], in test [11] and in [19] was “inactive” each time. The Potency result in test [12], in test [13], in test [14] and in test [15] was “inactive” throughout. Also, the outcome in test [16] was inactive.
